Laboratory results published in PubChem BioAssay AID651812 (National Center for Advancing Translational Sciences (NCATS), 2012).
Several values for one entry are separate records, joined by “and”; a condition that tells them apart may be missing. Identical values can stand only once. Out of some 2,100 compounds screened, about 650 (31%) were called active. Inconclusive results (about 16%) are left out. This is one part of the list. Values without a mark were called inactive. Calls come from the whole dose curve; as a rule, active = well fitted inhibition curve with a large enough effect; inconclusive = small, poorly fitted or top-dose-only effect; inactive = flat fitted curve, though single readings scatter.

Experiment: qHTS for inhibitors of Vif-A3G interactions: Cherry picks; note: nearly all actives have a fitted effect of over 80% in size; for activity, negative = fluorescence increase: % of control where 0% means no effect
Details: HeLa A3G-eYFP + Vif (tagged APOBEC3G with the HIV-1 protein that degrades it), 24 h; Potency: eYFP fluorescence increase; series mostly up to 36.9 µM; activity, negative = fluorescence increase: at the top concentration
Summary of the method: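 Cherry-picked compounds tested at several concentrations on A3G-eYFP/Vif HeLa cells for 24 hours; loss of Vif-driven degradation read as eYFP fluorescence by cytometric plate imaging, 488 nm excitation, 500-530 nm emission.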
Potency is the fitted concentration of half-maximal effect.

Compound	activity, negative = fluorescence increase	Potency
CSc1nsc(/C=C/Nc2ccc(F)cc2)c1C#N	4.62% [at 46.1 µM]	
CCOC(=O)N1C/C(=C\c2ccccc2)C(=O)/C(=C/c2ccccc2)C1	1.58%	
Nc1c(C(=O)Nc2ccc(S(=O)(=O)N3CCCC3)cc2)sc2nc3cc4c(cc3cc12)CCC4		8.2 µM (active)
COc1ccc(-c2[nH]ncc2N=Nc2ccccc2)cc1	-0.14%	
O=C(NC(=S)Nc1ccc(N2CCCCC2)c(Cl)c1)c1ccc2c(c1)OCCO2	-0.693% [at 46.1 µM]	
O=C1C=C(Nc2ccc(Cl)cc2Cl)CC(c2ccco2)C1 (stereo not drawn)	-16.1%	
N#C/C(=C/c1ccc2c(c1)OCO2)C(=O)Nc1ccc(O)cc1	-6.9%	
COc1ccc(-n2c(O)c(/C=N/NS(=O)(=O)c3ccc(C)c([N+](=O)[O-])c3)c3ccccc3c2=O)cc1OC		11.6 µM (active)
Cc1cc2cc(C#N)c(SCC(=O)Nc3nonc3C)nc2cc1C		14.6 µM (active)
Cc1cc(C)nc(Nc2n[nH]c(COc3cccc4ccccc34)n2)n1	1.35%	
CCOC(=O)C(C)Oc1cccc2c(=O)n(CC(=O)NCc3ccco3)ccc12 (stereo not drawn)	-19.4%	
CC(C)(C)c1ccc(Cn2c(=O)cnc3ccccc32)cc1	13.5% [at 46.1 µM]	
Cc1nc(-c2ccc(Cl)cc2)sc1C(=O)NN	0.88%	
CCOC(=O)c1cc2n(c1/N=C/N(C)C)-c1ccccc1C2=O		20.6 µM (active)
C[n+]1ccc(/C=C/c2c[nH]c3ccccc23)cc1		11.6 µM (active)
Cc1ccc(Cc2c(C3CCCCC3)nc3ccc(C)cn23)cc1	2.87%	
Cn1c(=O)c2cc(NC(=O)NCc3ccccc3)ccc2n1C/C=C/c1ccccc1	-4.85%	
N#Cc1ccc(-c2cccs2)nc1SCc1c(F)cccc1Cl	-17.2% [at 46.1 µM]	
COc1ccc(/C=C2/CSC/C(=C/c3ccc(OC)c(OC)c3)C2=O)cc1OC	-0.25%	
COc1cccc(Nc2nc(Nc3ccc(Cl)c(C(=O)O)c3)nc(C)c2[N+](=O)[O-])c1	1.14%	
CN(C)c1ccc(/C=C(\C#N)C(=O)Nc2nc3c(s2)CCN(Cc2ccccc2)C3)cc1		1.12 µM (active)
Cc1cccc(N2CCN(C(=O)c3cccc(N4CCCC4=O)c3)C(C)C2)c1 (stereo not drawn)	-3.43%	
CN(C)c1ccc(/C=C/c2cc(N(C)C)nc3ccccc23)cc1		13 µM (active)
CCCN1C(=O)C(Cc2nc3ccccc3c(=O)n2CC)c2cc(Br)ccc21 (stereo not drawn)	-3.57% [at 46.1 µM]	

Compound	activity, negative = fluorescence increase	Potency
Cc1cc(N2CCN(C)CC2)ccc1NC(=O)c1c2c(nc3ccccc13)CCN(Cc1ccccc1)C2	0.0382%	
O=C1S/C(=C/c2ccc(N3CCOCC3)o2)C(=O)N1Cc1c(F)cccc1Cl		4.44 µM (active)
O=S(=O)(Nc1cccc2ncccc12)c1cccs1	-9.28%	
CCOc1ccc(S(=O)(=O)NCc2ccccn2)cc1NC(=O)c1ccccc1	0.368%	
O=C(NCc1ccccc1)C1Cc2c(-c3ccc(Cl)cc3)ccnc2O1 (stereo not drawn)	-5.56%	
COCCNC(=S)N/N=C(\C)c1ccc(OC(F)F)cc1	-1.7% [at 46.1 µM]	
CC(C)(C)C(=O)/C(=C/c1ccc(Cl)cc1)n1cncn1	1.11%	
CCCCN(C)CC(O)Cn1cc(/C=C/C(=O)c2cccs2)c2ccccc21 (stereo not drawn)		20.6 µM (active)
O=C(Cn1ncc(Cl)c(Cl)c1=O)NCC1CCCCC1	-8.17%	
CCCN1CCc2c(sc(NC(=O)c3ccc(S(=O)(=O)N(C)c4ccccc4)cc3)c2C(=O)NC)C1		18.4 µM (active)
Cc1ccccc1NC(=O)c1sc2nc3c(c(-c4ccco4)c2c1N)CCC3	-13.1%	
Cc1noc(C)c1COc1ccc(C(=O)NNC(=O)c2ccccc2)cc1	-5.2%	
CCOC(=O)N1CCN(C(=O)c2cc(-c3ccc(OCC)cc3)nc3ccccc23)CC1	0.415%	
CCn1c(O)c(/C=N/N=C/c2ccc(OC)cc2)c2cc(C3=NNC(=O)CC3)ccc21		5.8 µM (active)
CC[n+]1ccc(/C=C/c2c[nH]c3ccccc23)cc1		14.6 µM (active)
Cc1cccc(N2CCN(C(=O)c3ccncc3)CC2)c1C	-12%	
O=S(=O)(Nc1nc2ccccc2nc1N1CCc2ccccc2C1)c1ccc(Br)cc1	-16.9% [at 46.1 µM]	
CCN(CC)c1ccc(/C=N/NC(=O)c2ccco2)cc1	-18.9%	
COc1cccc(C(=O)Nc2ncc3c(n2)CC(c2ccc(OC)cc2OC)CC3=O)c1 (stereo not drawn)	-12.1%	
COC(=O)c1sc2cc([N+](=O)[O-])cc(SCC(C)C)c2c1N		16.4 µM (active)
Cc1ccc2c(/C=C/c3c[nH]c4ccccc34)ccnc2c1C		3.26 µM (active)
COc1cc(C2c3cc4c(cc3C(OC3OC5COC(c6cccs6)OC5C(O)C3O)C3COC(=O)C23)OCO4)cc(OC)c1O (stereo not drawn)	-29.5%	
COc1ccc(S(=O)(=O)NCc2ccccn2)cc1NC(=O)c1ccccc1	-3.5%	
COc1cc(C(=O)Nc2ccc3ccccc3c2)cc(OC)c1OC	-7.49%	

Compound	activity, negative = fluorescence increase	Potency
COc1cc(N2CCCC2)c(OC)cc1/C=C(/C#N)c1ccc(Br)cc1		8.2 µM (active)
Nc1cccc(CCc2nc3cc4ccccc4cc3[nH]2)c1	-1.81%	
COc1ccc2nc3sc(C(=O)Nc4cc(Cl)c(OC)cc4OC)cc3cc2c1	-23.5% [at 46.1 µM]	
COc1cc(Cl)c(C)cc1Nc1nc2ccccc2nc1NS(=O)(=O)c1ccccc1		16.4 µM (active)
O=C1NC(c2ccccc2Br)=N/C1=C\c1ccco1	2.97% [at 46.1 µM]	
CC[n+]1ccccc1/C=C1\Sc2ccc(C)cc2N1C		20.6 µM (active)
CCN(CC)c1ccc(NC(=O)c2cccc(F)c2)c(C)c1	-9.15%	
COc1cccc(C(=O)Nc2sc3c(c2C#N)CCN(C(C)=O)C3)c1	-8.68%	
COc1ccc2[nH]c3c(c2c1)CCNC3c1ccc([N+](=O)[O-])o1 (stereo not drawn)		18.4 µM (active)
COc1ccccc1N1CCN(c2ncnc3c2oc2ccccc23)CC1	1.39%	
CCOC(=O)Nc1ccc2nc(-c3cscn3)[nH]c2c1	-7.25%	
CN(C)c1ccc(/C=C/C=C/c2ccnc3ccccc23)cc1		5.8 µM (active)
Cc1cc(C)cc(NC(=O)Cn2cc(C(=O)C3CCCCC3)c3ccccc32)c1		20.6 µM (active)
COc1cccc(C(=O)Nc2ccc(N3CCCC3)cc2)c1	-6.33%	
Nc1c(C(=O)c2ccccc2)sc2nsc(SCCN3CCCC3)c12		19.8 µM (active)
COC(=O)c1ccc(Oc2cc(C)nc(SC)n2)cc1	-10.7%	
Clc1ccc(/C=N/NC2=Nc3cccc4cccc2c34)cc1		18.4 µM (active)
CCOc1ccc(-c2cc(C(=O)N/N=C(\C)c3cccnc3)c3ccccc3n2)cc1	-5.98%	
CC[N+](C)(C)c1ccc(/C=C/c2ccncc2)cc1		20.6 µM (active)
Cn1cc(C2=C(c3ccc(Cl)cc3Cl)C(=O)NC2=O)c2ccccc21		13 µM (active) and 18.4 µM (active)
COc1ccc(NC(=O)C2(C)Cc3c(-c4cccc(C(N)=O)c4)ccnc3O2)cn1 (stereo not drawn)	-3.43%	
COc1ccc2nc(Nc3nc(CSc4ccc(C)cc4)cc(=O)[nH]3)nc(C)c2c1	-14.5% [at 46.1 µM]	
O=C(Nc1nc2ccc(S(=O)(=O)N3CCCC3)cc2s1)C1CCCCC1	-0.031%	
Cc1nc(CSc2nsc(/C=C/N(C)C)c2C#N)cs1	-3.04%	

Compound	activity, negative = fluorescence increase	Potency
C=CCOc1ccc2nc(NC(=O)OC)[nH]c2c1	-9.73%	
O=c1[nH]c(NCc2ccco2)nnc1Cc1ccccc1Cl	-11.5%	
COc1ccc(C)cc1Nc1c2c(nc3ccccc13)CCC2	-6.22%	
N#Cc1sc2nc(-c3cccs3)cc(-c3ccc(Cl)cc3)c2c1N		15.8 µM (active)
C=C(NC(=O)C(=C)NC(=O)c1csc(C2=NC3c4csc(n4)C4NC(=O)c5csc(n5)C(C(C)(O)C(C)O)NC(=O)C5CSC(=N5)/C(=C/C)NC(=O)C(C(C)O)NC(=O)c5csc(n5)C3(CC2)NC(=O)C(C)NC(=O)C(=C)NC(=O)C(=C)NC(=O)C(C(C)C)NC2C=Cc3c(C(C)O)cc(nc3C2O)C(=O)OC4C)n1)C(N)=O (stereo not drawn)		4.44 µM (active)
Cc1ccc(S(=O)(=O)CCSc2nc(C)cc(C(F)(F)F)c2C#N)cc1		14 µM (active)
CC(=O)Nc1ccc(S(=O)(=O)N2CCSc3ccccc32)cc1	-1.38%	
CN1C/C(=C\c2ccc(N3CCOCC3)cc2)C(=O)/C(=C/c2ccc(N3CCOCC3)cc2)C1		18.4 µM (active)
O=C(/C=C/c1ccc(Cl)cc1)c1ccc([N+](=O)[O-])o1	-0.183%	
Cc1cc(-c2ccccc2)nc(N/N=C/c2ccccc2F)n1	4.5% [at 46.1 µM]	
CN1CCc2c(sc(NC(=O)CSc3ccc(F)cc3)c2-c2nc3ccccc3s2)C1		1.64 µM (active)
Cc1ccc(C2NC(=O)c3ccccc3N2)s1 (stereo not drawn)	-2.05%	
Cc1ccc2nc(/C(C#N)=C/c3ccc(-c4ccccc4C(=O)O)o3)[nH]c2c1		3.26 µM (active)
Cc1ccc(N=C2NC(=O)/C(=C/c3cn(C)c4ccccc34)S2)cc1C		17.7 µM (active)
CCN(CC)c1ccc(/C=C/c2ccncc2)cc1		16.4 µM (active)
CCSc1nnc(-c2sc3nnc(-c4ccccc4)c(-c4ccccc4)c3c2N)o1		10.3 µM (active)
C=CCN1C(=O)C2(NNc3ccccc3O2)c2ccccc21 (stereo not drawn)		12.5 µM (active)
CN(CC(=O)Nc1ccc(Cl)c(C(F)(F)F)c1)C(=O)c1ccc(S(=O)(=O)N2CCOCC2)cc1	-0.993%	
O=C(COc1ccc(C(=O)c2ccccc2)cc1)NCc1ccc(F)cc1	-5.5%	
CC(CC(=O)Nc1ccc2c(c1)c(=O)n(C)n2-c1ccccc1F)c1ccccc1 (stereo not drawn)	-10.3%	
CC1=C(C(=O)Nc2cccc(F)c2)C(c2ccsc2)C2=C(CC(C)(C)CC2=O)N1 (stereo not drawn)	-10.6%	
